What was measured:
Settings in all cases: concentration: 1 μM, replicates: in singlicate; n = 1
MINK = test system: T1, MINK
T1 construct: gene MINK1

MKK7 = test system: MKK7
MKNK1 = test system: MKNK1
MKNK2 = test system: MKNK2
MLCK = test system: T2, MLCK
T2 construct: gene MYLK3

MLK1 = test system: T3, MLK1
T3 construct: gene MAP3K9

MLK2 = test system: MLK2
MLK3 = test system: MLK3
MRCKA = test system: MRCKA
MRCKB = test system: T4, MRCKB
T4 construct: gene CDC42BPB
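Further: KINOMEscan kinase panel screen.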

SMILES	%Inh (MINK) [%]	%Inh (MKK7) [%]	%Inh (MKNK1) [%]	%Inh (MKNK2) [%]	%Inh (MLCK) [%]	%Inh (MLK1) [%]	%Inh (MLK2) [%]	%Inh (MLK3) [%]	%Inh (MRCKA) [%]	%Inh (MRCKB) [%]
CS(=O)(=O)CCNCc1nc(-c2ccc3ncnc(Nc4ccc(OCc5ccccc5)c(Cl)c4)c3c2)cs1.Cl [GW582764]	0	0	0	0	89	0	0	0	3	0
Cc1ccc(NC(=O)Nc2ccc(Cl)c(C(F)(F)F)c2)cc1-c1ccc(C(=O)Nc2ccncc2)cc1 [GSK1398470]	20	0	3	0	0	10	36	17	1	5
COc1cc2ncnc(Nc3cccc(Br)c3)c2cc1OC.Cl [GI230329]	40	0	–	56	19	0	0	24	8	0
Fc1ccc(-c2nc3n(c2-c2ccncc2)CCS3)cc1 [GI98581]	45	0	0	2	15	3	19	21	2	25
COc1ccc(-c2coc3ccc(-c4nnc(C)o4)cc23)cc1	0	0	0	0	0	0	5	1	0	0

From article PMC5540273 (PLoS ONE, 2017)
